In PubChem BioAssay (EPA / NIEHS):
Values joined by “and” are separate entries in the source; they are usually repeats but may differ in a detail not shown here. Identical values can stand only once. Active and inactive are the calls of the source. How the source made its calls: active means hit-call score of the fitted dose curve at least 0.9, where 1 is the maximum; inactive means score below 0.9.

Test: BSK_3C_Proliferation: Cell Proliferation Assessment in the BioMAP Diversity Plus: 3C Assay (AID 2283006);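 on AC50: potency may reflect either rise or fall in cell number versus DMSO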
Details: primary human endothelial cells (HUVEC)
Experimental: BSK_3C is a cell-based, multiplexed-readout assay that uses umbilical vein endothelium, a human vascular primary cell, with measurements taken at 24 hours after chemical dosing in a 96-well plate.BSK_3C_Proliferation is an assay component measured in the BSK_3C assay. It measures 0.1% sulforhodamine related to cell proliferation using Sulforhodamine staining technology.Data from the assay component BSK_3C_Proliferation was analyzed into 1 assay endpoint. This assay endpoint, BSK_3C_Proliferation, was analyzed with bidirectional fitting relative to DMSO as the negative control and baseline of activity. Using a type of viability reporter, measures of total protein for gain or loss-of-signal activity can be used to understand the viability at the cellular-level. Furthermore, this assay endpoint can be referred to as a secondary readout, because this assay has produced multiple assay endpoints where this one serves a viability function. To generalize the intended target to other relatable targets, this assay endpoint is annotated to the cell cycle intended target family, where the subfamily is proliferation.
The levels of cell surface (or secreted, indicated by the prefix "s") biomarker endpoints were measured by ELISA. Overt cytotoxicity to cells in confluent adherent cultures (all systems other than the BT system) was assessed by measuring total protein levels using sulforhodamine B (SRB) staining in parallel cultures at the time of biomarker measurements, indicated as SRB endpoints. For proliferation assays for adherent cell types, individual cell types are cultured at sub-confluence and relative cell numbers quantified by SRB staining at time points optimized for each system (48 h: 3C and CASM3C systems; 72 h: BT and HDF3CGF systems; 96 h: SAg system). SRB was performed by staining cells with 0.1% SRB after fixation with 10% TCA and reading wells at 560 nm.Viability and proliferation of PBMC (T cells) was quantified by Alamar Blue reduction for the SAg and BT systems. For PBMC viability (referred to as PBMC Cytotoxicity within the assay endpoint names), cells were plated (75,000/well in a 96-well plate) and then chemical samples added for 1 h before addition of activators, SEB and TSST-1 (20 ng/mL final concentration each). Cells were incubated for 90 h. Then, Alamar Blue (20 uL/well) (Invitrogen, Cat DAL1100) was added for 6 h, and the plates were read with a fluorescence microplate reader at 546/580 nm (excitation/emission). For PBMC proliferation, cells were plated and activated as above but incubated for only 16 h prior to addition of Alamar Blue. Plates were read after 6 h.

SMILES | outcome | AC50
CC(=O)OC[C@H]1O[C@@](COC(C)=O)(O[C@H]2O[C@H](COC(C)=O)[C@@H](OC(C)=O)[C@H](OC(C)=O)[C@H]2OC(C)=O)[C@@H](OC(C)=O)[C@@H]1OC(C)=O | inactive | 
CCCCCCCCCCCCc1ccccc1 | inactive | 
Cn1c(=O)cc(Oc2ccc(F)cc2F)c2cnc(NCC(C)(C)O)nc21 | inactive | 
C=CCCCCCCCCC(=O)O | inactive | 
C[C@](N)(Cc1ccc(O)c(O)c1)C(=O)O | inactive | 
COC(=O)c1ccccc1O | inactive | 
COC(=O)c1c(Cl)c(Cl)c(C(=O)OC)c(Cl)c1Cl |  | 14.6 µM (active)
O=C(O)CC(O)C(=O)O (stereo not given) | inactive | 
CCOC(=O)COc1ccc2c(c1)CC(NCC(O)c1cccc(Cl)c1)CC2 (stereo not given) |  | 15.3 µM (active)
O=P(OC(CCl)CCl)(OC(CCl)CCl)OC(CCl)CCl |  | 10.6 µM (active)
C1=CCCC=CCCC=CCC1 | inactive | 
CC(C)c1cccc(C(C)C)c1N1C(=O)c2ccc(O)cc2C1=O |  | 3.32 µM (active)
CCCCC(CC)COC(=O)c1ccc(C(=O)OCC(CC)CCCC)cc1 (stereo not given) | inactive | 
COc1cccc(-c2ccc(/C=C\CN3CCCCCC3)cc2Cl)c1 |  | 14.2 µM (active)
CC1=CC(=O)CC(C)(C)C1 | inactive | 
Cn1cnc([N+](=O)[O-])c1Sc1ncnc2nc[nH]c12 |  | 6.59 µM (active) and 2.94 µM (active) and 9.77 µM (active)
CCCCCCCCO | inactive | 
Nc1nc2ncc(CNc3ccc(C(=O)N[C@@H](CCC(=O)O)C(=O)O)cc3)nc2c(=O)[nH]1 | inactive | 
CCc1cc(SCc2sc(-c3ccc(C(F)(F)F)cc3)nc2CN2CCN(c3ccc(OC)cc3)CC2)ccc1OCC(=O)O |  | 9.19 µM (active)
CCOCCO | inactive | 

SMILES | outcome | AC50
O=C(O)c1cc(N=Nc2ccc(S(=O)(=O)Nc3ccccn3)cc2)ccc1O | inactive | 
CNCc1ccc(NC(=O)c2c[nH]c3c2C(=O)CCC3)cc1 | inactive | 
CC(C)=CCCC(C)=CC=O | inactive | 
O=C1OC(=O)C2C3C=CC(C3)C12 (stereo not given) | inactive | 
COc1ccc(/C=C/S(=O)(=O)NC(=O)c2ccc(C)cc2Cl)cc1 |  | 7.08 µM (active)
CCN(C(=O)c1cc(C)cc(OC[C@H](C)Nc2ccncc2)c1)C(C)C | inactive | 
O=C(O)c1cccc(Oc2ccccc2)c1 | inactive | 
O=c1[nH]c2ccc(S(=O)CCN3CCC(Cc4ccc(F)cc4)CC3)cc2o1 (stereo not given) | inactive | 
CN(C)c1ccc(Cc2ccc(N(C)C)cc2)cc1 |  | 13.4 µM (active)
CC(C)=CCCC(C)CCO (stereo not given) | inactive | 
O=C(OC[C@H]1O[C@@H](OC(=O)c2cc(O)c(O)c(OC(=O)c3cc(O)c(O)c(O)c3)c2)[C@H](OC(=O)c2cc(O)c(O)c(OC(=O)c3cc(O)c(O)c(O)c3)c2)[C@@H](OC(=O)c2cc(O)c(O)c(OC(=O)c3cc(O)c(O)c(O)c3)c2)[C@@H]1OC(=O)c1cc(O)c(O)c(OC(=O)c2cc(O)c(O)c(O)c2)c1)c1cc(O)c(O)c(OC(=O)c2cc(O)c(O)c(O)c2)c1 |  | 9.47 µM (active)
CC/C(=C\C(=N/O)C(N)=O)C(C)[N+](=O)[O-] (stereo not given) | inactive | 
O=C(CCCCCCCCc1cccnc1)N1CCC(C=C(c2ccccc2)c2ccccc2)CC1 |  | 5.66 µM (active)
Cc1c(-c2cccnc2)c2ccccc2n1CCCCC(=O)O |  | 17.4 µM (active)
On1ccccc1=S |  | 4.91 µM (active)
CCCN(C1CCN(C(=O)C2CCNCC2)CC1)[C@@H]1CCc2ccc(OC)cc2C1 | inactive | 
CC(=O)c1ccc2c(c1)[C@H](NC(=O)c1ccc(F)cc1)[C@@H](O)C(C)(C)O2 | inactive | 
NC(=O)NO | inactive | 
CC(C)CCCCCCCOC(=O)CCCCC(=O)OCCCCCCCC(C)C | inactive | 
CC1(C)C(=O)N(Br)C(=O)N1Br | inactive | 
